Legend:
Test in all cases: log2 ratio of Biotin-Ahx-Ub-VS probe labelling (fragment/DMSO); higher = less target engagement (more negative = stronger competition), active = hit call of the paper (q ≤ 0.05, log2 ratio ≤ -1)
Conditions in all cases: compound concentration: 200 uM; treatment time: 3 h
ALG13 = biological target: T1, ALG13 (UniProt Q9NP73)
T1 sequence (whole entry): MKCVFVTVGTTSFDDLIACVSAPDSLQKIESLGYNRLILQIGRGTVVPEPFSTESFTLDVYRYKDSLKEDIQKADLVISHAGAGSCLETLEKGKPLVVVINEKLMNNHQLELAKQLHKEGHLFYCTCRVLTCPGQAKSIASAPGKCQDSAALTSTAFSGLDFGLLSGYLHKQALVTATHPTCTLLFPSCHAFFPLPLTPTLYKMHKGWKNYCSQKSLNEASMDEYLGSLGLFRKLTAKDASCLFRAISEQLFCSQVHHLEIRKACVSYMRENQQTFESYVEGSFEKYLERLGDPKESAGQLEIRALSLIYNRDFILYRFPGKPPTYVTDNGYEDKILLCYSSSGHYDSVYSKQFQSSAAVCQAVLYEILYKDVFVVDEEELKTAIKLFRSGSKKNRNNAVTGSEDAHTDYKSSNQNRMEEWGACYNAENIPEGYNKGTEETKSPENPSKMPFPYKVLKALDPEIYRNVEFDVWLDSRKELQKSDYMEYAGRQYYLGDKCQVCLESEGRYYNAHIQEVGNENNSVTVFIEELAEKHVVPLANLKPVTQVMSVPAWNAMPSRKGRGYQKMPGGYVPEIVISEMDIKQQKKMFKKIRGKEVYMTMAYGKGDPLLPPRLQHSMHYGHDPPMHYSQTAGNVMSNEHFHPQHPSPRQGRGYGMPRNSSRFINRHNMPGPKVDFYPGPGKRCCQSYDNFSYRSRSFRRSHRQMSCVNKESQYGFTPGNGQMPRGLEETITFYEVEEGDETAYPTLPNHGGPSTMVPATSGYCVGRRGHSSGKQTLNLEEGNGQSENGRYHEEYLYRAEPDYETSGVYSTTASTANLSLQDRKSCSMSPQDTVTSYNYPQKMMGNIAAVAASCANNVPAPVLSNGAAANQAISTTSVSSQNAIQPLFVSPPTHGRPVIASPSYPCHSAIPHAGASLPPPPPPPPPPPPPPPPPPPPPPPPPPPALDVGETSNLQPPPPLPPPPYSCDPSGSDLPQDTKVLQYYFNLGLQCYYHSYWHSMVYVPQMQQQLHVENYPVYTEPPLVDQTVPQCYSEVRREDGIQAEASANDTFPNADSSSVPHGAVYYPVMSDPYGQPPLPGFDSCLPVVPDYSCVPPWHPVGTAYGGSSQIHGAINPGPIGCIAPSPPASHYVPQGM
Outline: (§1)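 HEK293T lysate (495 µg per sample, in Tris/CHAPS/IGEPAL buffer with protease inhibitors) was treated in triplicate with fragment at 200 µM or with DMSO for 3 h. It was then treated with Biotin-Ahx-Ub-VS (0.5 µM final) for 1 h. Labelled DUBs were NeutrAvidin-enriched, digested with LysC and trypsin, and run by diaPASEF LC-MS/MS. Spectronaut label-free quantities were global-median-normalised. Values are average log2 ratios fragment/DMSO by unpaired t-test, using proteins with ≥2 unique peptides.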

ATXN3 = ATXN3 (UniProt P54252)
Outline: as §1

BAP1 = biological target: T2, BAP1 (UniProt Q92560)
T2 sequence (whole entry): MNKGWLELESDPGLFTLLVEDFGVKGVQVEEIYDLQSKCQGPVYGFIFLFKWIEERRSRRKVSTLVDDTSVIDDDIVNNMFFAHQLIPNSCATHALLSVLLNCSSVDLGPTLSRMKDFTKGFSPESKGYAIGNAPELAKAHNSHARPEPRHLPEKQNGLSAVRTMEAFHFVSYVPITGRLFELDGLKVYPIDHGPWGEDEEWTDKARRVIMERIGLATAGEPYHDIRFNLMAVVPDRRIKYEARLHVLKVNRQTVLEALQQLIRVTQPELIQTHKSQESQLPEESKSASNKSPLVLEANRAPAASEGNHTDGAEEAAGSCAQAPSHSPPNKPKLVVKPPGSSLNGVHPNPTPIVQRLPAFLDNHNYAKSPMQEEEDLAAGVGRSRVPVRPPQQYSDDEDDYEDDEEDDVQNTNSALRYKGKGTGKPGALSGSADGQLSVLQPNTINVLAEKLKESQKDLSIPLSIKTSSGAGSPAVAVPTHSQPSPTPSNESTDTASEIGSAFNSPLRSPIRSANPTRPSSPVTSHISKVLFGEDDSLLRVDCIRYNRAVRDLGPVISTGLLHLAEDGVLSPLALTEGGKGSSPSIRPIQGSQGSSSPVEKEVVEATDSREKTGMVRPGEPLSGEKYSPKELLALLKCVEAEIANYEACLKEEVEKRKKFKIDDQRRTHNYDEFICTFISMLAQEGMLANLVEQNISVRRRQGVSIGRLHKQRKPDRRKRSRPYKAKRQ
Outline: as §1

EIF3F = EIF3F (UniProt O00303)
Outline: as §1

EIF3H = EIF3H (UniProt O15372)
Outline: as §1

FAM105A = biological target: T3, FAM105A (UniProt Q9NUU6)
T3 sequence (whole entry): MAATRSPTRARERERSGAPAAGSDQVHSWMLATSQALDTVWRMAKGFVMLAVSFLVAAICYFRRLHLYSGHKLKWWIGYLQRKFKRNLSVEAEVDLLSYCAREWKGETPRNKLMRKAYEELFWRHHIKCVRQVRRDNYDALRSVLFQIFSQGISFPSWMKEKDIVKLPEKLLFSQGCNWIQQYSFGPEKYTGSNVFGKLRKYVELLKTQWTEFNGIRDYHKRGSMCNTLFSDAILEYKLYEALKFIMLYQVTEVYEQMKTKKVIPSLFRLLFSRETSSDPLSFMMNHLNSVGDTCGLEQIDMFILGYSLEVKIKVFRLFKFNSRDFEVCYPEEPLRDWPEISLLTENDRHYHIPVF
Outline: as §1

OTUB1 = OTUB1 (UniProt Q96FW1)
Outline: as §1

OTUD4 = biological target: T4, OTUD4 (UniProt Q01804)
T4 sequence (whole entry): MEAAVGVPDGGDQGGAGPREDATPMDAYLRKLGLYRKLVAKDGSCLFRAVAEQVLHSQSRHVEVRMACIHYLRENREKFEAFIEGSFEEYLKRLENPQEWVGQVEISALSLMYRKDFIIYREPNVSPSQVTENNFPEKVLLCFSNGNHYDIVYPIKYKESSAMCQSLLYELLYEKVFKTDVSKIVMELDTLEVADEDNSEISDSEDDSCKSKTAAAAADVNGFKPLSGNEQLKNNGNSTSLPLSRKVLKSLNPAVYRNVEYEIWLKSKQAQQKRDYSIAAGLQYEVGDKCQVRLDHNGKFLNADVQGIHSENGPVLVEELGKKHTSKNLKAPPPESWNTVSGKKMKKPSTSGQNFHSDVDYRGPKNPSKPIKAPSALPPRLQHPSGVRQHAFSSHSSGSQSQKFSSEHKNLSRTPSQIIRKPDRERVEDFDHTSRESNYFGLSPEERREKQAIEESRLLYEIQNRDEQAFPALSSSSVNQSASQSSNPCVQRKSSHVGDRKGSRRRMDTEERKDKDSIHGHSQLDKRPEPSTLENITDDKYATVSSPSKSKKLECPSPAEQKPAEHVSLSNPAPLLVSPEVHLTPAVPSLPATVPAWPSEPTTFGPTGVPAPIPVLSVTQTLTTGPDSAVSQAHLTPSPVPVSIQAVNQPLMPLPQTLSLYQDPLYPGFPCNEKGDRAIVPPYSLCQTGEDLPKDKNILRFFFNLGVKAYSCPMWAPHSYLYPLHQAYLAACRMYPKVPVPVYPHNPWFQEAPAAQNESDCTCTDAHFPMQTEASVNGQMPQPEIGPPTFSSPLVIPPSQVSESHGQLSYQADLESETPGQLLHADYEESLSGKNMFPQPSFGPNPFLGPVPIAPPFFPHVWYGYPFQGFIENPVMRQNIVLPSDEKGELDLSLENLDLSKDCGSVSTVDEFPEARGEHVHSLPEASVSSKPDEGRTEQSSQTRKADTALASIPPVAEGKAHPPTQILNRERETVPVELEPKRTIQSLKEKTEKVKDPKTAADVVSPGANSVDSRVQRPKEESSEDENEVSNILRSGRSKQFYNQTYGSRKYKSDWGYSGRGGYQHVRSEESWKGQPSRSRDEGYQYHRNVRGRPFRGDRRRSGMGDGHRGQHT
Outline: as §1

OTUD5 = biological target: T5, OTUD5 (UniProt Q96G74)
T5 sequence (whole entry): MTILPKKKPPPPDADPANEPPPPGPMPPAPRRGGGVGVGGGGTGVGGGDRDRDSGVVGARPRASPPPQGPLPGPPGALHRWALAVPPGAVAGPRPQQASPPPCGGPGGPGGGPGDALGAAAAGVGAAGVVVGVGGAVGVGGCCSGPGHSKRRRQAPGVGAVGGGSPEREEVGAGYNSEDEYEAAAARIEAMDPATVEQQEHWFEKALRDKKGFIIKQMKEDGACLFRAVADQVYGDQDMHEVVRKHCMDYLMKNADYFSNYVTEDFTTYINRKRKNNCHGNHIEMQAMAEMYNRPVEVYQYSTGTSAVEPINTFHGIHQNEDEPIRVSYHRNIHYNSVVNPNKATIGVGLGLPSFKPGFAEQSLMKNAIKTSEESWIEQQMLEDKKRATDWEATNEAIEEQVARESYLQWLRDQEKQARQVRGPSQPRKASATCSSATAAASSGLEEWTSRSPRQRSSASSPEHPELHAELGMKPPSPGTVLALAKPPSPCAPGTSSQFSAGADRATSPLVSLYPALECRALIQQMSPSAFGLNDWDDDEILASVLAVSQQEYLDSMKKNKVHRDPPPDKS
Outline: as §1

Measured: log2 ratio of Biotin-Ahx-Ub-VS probe labelling

Sequence of ATXN3 (P54252 whole entry): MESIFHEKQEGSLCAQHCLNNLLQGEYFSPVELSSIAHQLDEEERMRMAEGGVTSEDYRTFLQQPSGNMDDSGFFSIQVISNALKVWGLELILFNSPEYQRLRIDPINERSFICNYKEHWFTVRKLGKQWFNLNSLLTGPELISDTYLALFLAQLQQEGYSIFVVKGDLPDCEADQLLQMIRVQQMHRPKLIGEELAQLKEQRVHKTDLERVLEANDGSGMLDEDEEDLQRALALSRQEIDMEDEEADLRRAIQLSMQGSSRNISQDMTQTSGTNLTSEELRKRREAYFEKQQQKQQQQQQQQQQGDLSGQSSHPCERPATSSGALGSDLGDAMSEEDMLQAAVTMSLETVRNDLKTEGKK
Sequence of EIF3F (O00303 whole entry): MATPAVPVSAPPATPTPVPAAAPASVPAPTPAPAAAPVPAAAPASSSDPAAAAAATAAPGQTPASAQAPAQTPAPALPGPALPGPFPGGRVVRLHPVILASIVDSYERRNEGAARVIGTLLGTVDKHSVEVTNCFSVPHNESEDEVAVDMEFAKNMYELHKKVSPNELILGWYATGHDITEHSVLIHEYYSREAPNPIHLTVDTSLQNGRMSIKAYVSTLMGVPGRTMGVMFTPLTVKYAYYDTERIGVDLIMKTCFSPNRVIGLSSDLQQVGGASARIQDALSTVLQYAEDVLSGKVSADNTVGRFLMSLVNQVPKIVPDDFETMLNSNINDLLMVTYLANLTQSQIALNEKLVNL
Sequence of EIF3H (O15372 whole entry): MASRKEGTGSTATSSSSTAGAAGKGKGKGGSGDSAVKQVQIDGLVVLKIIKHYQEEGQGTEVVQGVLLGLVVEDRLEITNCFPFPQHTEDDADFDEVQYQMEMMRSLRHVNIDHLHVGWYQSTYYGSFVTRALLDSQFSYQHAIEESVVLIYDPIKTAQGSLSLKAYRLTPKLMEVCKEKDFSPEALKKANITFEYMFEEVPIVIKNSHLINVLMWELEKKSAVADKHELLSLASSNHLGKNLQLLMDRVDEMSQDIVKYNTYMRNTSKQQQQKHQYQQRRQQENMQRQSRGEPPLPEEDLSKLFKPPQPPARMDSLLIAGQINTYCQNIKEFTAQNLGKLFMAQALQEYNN
Sequence of OTUB1 (Q96FW1 whole entry): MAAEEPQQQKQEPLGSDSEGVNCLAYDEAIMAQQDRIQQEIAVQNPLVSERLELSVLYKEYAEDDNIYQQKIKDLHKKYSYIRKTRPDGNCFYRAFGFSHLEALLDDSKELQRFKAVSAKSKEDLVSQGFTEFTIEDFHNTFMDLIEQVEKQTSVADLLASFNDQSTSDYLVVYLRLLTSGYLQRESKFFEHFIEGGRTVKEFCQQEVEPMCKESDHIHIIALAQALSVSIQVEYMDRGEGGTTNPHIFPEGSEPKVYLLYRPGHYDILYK

O=C(CCl)NC1(c2ccc3c(c2)OCCO3)CCCC1
active: BAP1 -1.89 | OTUD4 -1.1
inactive: ALG13 -0.035 | ATXN3 -0.252 | EIF3F -0.19 | EIF3H -0.051 | FAM105A 0.0394 | OTUB1 -0.359 | OTUD5 -0.293
